From PubChem BioAssay (NCATS)
Inconclusive results are not listed. Active and inactive are the calls of the source. Calls come from the whole dose curve; as a rule, active = well fitted curve in the direction sought with a large enough effect; inconclusive = small, poorly fitted or top-dose-only effect, or another doubt; inactive = no such curve, though single readings can be large; an effect the other way counts as inactive or inconclusive.

Assays:
[1] = tested on: HEK293T; experiment: qHTS assay to identify novel small-molecules to repurpose for Merkel cell carcinoma treatment (AID 1296009); details: MCC and control cell lines, CellTiter-Glo viability, 72 h; at 44.8 µM (top of the series) unless noted; note: nearly all actives have a fitted effect of over 60% in size
In short: (§1)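 Luminescence from CellTiter-Glo, read 10 min after addition at room temperature, reported viability following a 72 hr, 37 degree celsius treatment with NPC or MIPE compounds in titration; values normalized to plate controls.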

[2] = tested on: MCC-13; experiment: as above; details: MCC and control cell lines, CellTiter-Glo viability, 72 h; series mostly up to 46 µM
In short: as §1

[3] = tested on: MCC-26; experiment: as above; details: MCC and control cell lines, CellTiter-Glo viability, 72 h; series mostly up to 46 µM
In short: as §1

[4] = tested on: MKL-1; experiment: as above; details: MCC and control cell lines, CellTiter-Glo viability, 72 h; series mostly up to 46 µM
In short: as §1

[5] = tested on: MKL-2; experiment: as above; details: MCC and control cell lines, CellTiter-Glo viability, 72 h; series mostly up to 46 µM
In short: as §1

[6] = tested on: UISO; experiment: as above; details: MCC and control cell lines, CellTiter-Glo viability, 72 h; series mostly up to 46 µM
In short: as §1

[7] = tested on: WaGa; experiment: as above; details: MCC and control cell lines, CellTiter-Glo viability, 72 h; series mostly up to 46 µM
In short: as §1

[8] = tested on: C33A; experiment: Primary qHTS to identify gynecologic anti-cancer compounds using libraries of approved drugs and bioactive compounds (AID 1345084); details: Gynecologic cancer cell panel viability, ATPlite luminescence, 48 h; series mostly up to 57.5 µM; note: nearly all actives have a fitted effect of over 55% in size
In short: (§2)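 Luminescence from the ATPlite ATP-monitoring reagent indicates viable cell number; lower signal means cytotoxicity. Cells received compound 16 h after seeding and were exposed for 48 h across five concentrations.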

[9] = tested on: CAOV3; experiment: as above; details: Gynecologic cancer cell panel viability, ATPlite luminescence, 48 h; series mostly up to 57.5 µM
In short: as §2

[10] = tested on: CASKI; experiment: as above; details: Gynecologic cancer cell panel viability, ATPlite luminescence, 48 h; series mostly up to 57.5 µM
In short: as §2

[11] = tested on: Es-2; experiment: as above; details: Gynecologic cancer cell panel viability, ATPlite luminescence, 48 h; series mostly up to 57.5 µM
In short: as §2

[12] = tested on: HeLa; experiment: as above; details: Gynecologic cancer cell panel viability, ATPlite luminescence, 48 h; series mostly up to 57.5 µM
In short: as §2

[13] = tested on: Hek293T; experiment: as above; details: Gynecologic cancer cell panel viability, ATPlite luminescence, 48 h, control line for the selectivity index; series mostly up to 57.5 µM
In short: as §2

[14] = tested on: JEG-3; experiment: as above; details: Gynecologic cancer cell panel viability, ATPlite luminescence, 48 h; series mostly up to 57.5 µM
In short: as §2

[15] = tested on: OV90; experiment: as above; details: Gynecologic cancer cell panel viability, ATPlite luminescence, 48 h; series mostly up to 57.5 µM
In short: as §2

[16] = tested on: PA-1; experiment: as above; details: Gynecologic cancer cell panel viability, ATPlite luminescence, 48 h; series mostly up to 57.5 µM
In short: as §2

[17] = tested on: SKOV3; experiment: as above; details: Gynecologic cancer cell panel viability, ATPlite luminescence, 48 h; series mostly up to 57.5 µM
In short: as §2

[18] = tested on: Tov-21-G; experiment: as above; details: Gynecologic cancer cell panel viability, ATPlite luminescence, 48 h; series mostly up to 57.5 µM
In short: as §2

[19] = tested on: Tov112D; experiment: as above; details: Gynecologic cancer cell panel viability, ATPlite luminescence, 48 h; series mostly up to 57.5 µM
In short: as §2

[20] = tested on: NIH3T3; experiment: qHTS assay to identify novel small-molecules to repurpose for Merkel cell carcinoma treatment (AID 1296009); details: MCC and control cell lines, CellTiter-Glo viability, 72 h; at 44.8 µM (top of the series) unless noted; note: nearly all actives have a fitted effect of over 60% in size
In short: as §1

Measured: Potency

CCCCOCCOC(=O)c1cccnc1
not listed: [20]
inactive: all other assays above

CC(=O)CC/C=C(\C)CC/C=C(\C)CC/C=C(\C)CCC=C(C)C
not listed: [20]
inactive: all other assays above

OC1(c2ccc(Cl)cc2)CCNCC1
not listed: [20]
inactive: all other assays above

CC(C)(C)c1nnc(NS(=O)(=O)c2ccccc2)s1
not listed: [20]
inactive: all other assays above

Cc1cccc(C)c1NC(=O)c1cc(S(N)(=O)=O)c(Cl)cc1O
not listed: [20]
inactive: all other assays above

CC(NC(CCc1ccccc1)C(=O)O)C(=O)N1C(=O)N(C)CC1C(=O)O (centres undefined)
not listed: [17] | [20]
inactive: all other assays above

CCN1CCCC1CN (centres undefined)
not listed: [20]
inactive: all other assays above

COc1cc(NS(=O)(=O)c2ccc(N)cc2)nc(C)n1
not listed: [20]
inactive: all other assays above

Cc1ccc(C(=O)C(=O)O)cc1C
not listed: [20]
inactive: all other assays above

Cc1c(N)cccc1C(F)(F)F
not listed: [17] | [20]
inactive: all other assays above

CNC(=O)c1cnn(-c2nc(N)c3ncn([C@@H]4O[C@H](CO)[C@@H](O)[C@H]4O)c3n2)c1
not listed: [20]
inactive: all other assays above

Cc1ncc([N+](=O)[O-])n1C
not listed: [17] | [20]
inactive: all other assays above

O=C(O)Cn1cnnn1
not listed: [20]
inactive: all other assays above

CCCC(=O)Nc1ccc(O)c(C(C)=O)c1
not listed: [20]
inactive: all other assays above

CC(=O)O[C@@H]1CC2C3CCc4cc(OC(=O)c5ccccc5)ccc4C3CCC2(C)[C@H]1OC(C)=O (some centres undefined)
not listed: [20]
inactive: all other assays above

C[C@@]12CCC[C@H]1[C@@H]1CC[C@H]3C[C@@H](O)CC[C@]3(C)[C@H]1CC2
not listed: [20]
inactive: all other assays above

C1N2CN3CN1CN(C2)C3
not listed: [20]
inactive: all other assays above

C[C@H]1C[C@@H]2[C@H]([C@@H](O)C[C@@]3(C)[C@H]2CC[C@]3(O)C(=O)CO)[C@@]2(C)C=CC(=O)C=C12
not listed: [20]
inactive: all other assays above

Cc1c(F)cc2c(=O)c(C(=O)O)cn3c2c1CCC3C (centres undefined)
not listed: [20]
inactive: all other assays above

NS(=O)(=O)c1cc2c(cc1Cl)CN(C1CCCCC1)C2=O
not listed: [20]
inactive: all other assays above

O=C(CCCCC(=O)Nc1c(I)cc(I)c(C(=O)O)c1I)Nc1c(I)cc(I)c(C(=O)O)c1I
not listed: [20]
inactive: all other assays above

CCN1CCN(c2cc(-c3ccc(F)cc3)c3c(n2)CCCCCC3)CC1
inactive: [2] | [3] | [4] | [5] | [20] inactive [at 17.4 µM] | [6] | [7] | [8] | [9] | [10] | [11] | [12] | [13] | [14] | [15] | [16] | [17] | [18] | [19]

CCOC(=O)OCC/C(SC(=O)OCC)=C(\C)N(C=O)Cc1cnc(C)nc1N
not listed: [1]
inactive: all other assays above

Nc1nc(=O)n([C@@H]2O[C@H](CO)[C@@H](O)[C@@H]2F)cc1I
not listed: [2] | [6] | [7] | [20]
inactive: all other assays above

O=c1[nH]c(=O)n([C@H]2O[C@H](CO)[C@@H](O)[C@@H]2O)cc1/C=C\Br
not listed: [9] | [17] | [20]
inactive: all other assays above

CCOc1ccc(NS(=O)(=O)c2ccc(N)cc2)nn1
not listed: [9] | [20]
inactive: all other assays above

Cc1cccc(C)c1NC(=O)c1ccc(N)cc1
not listed: [1]
inactive: all other assays above
